In the library only some 7.3% were active in any assay of this set; here they are far more common.
FLuc counter: counter-screen for miR-21 project: firefly luciferase inhibitors or activators; P08659; purified FLuc, Km substrates, luminescence inhibition; Potency, µM (highest dose often 57.5 µM), for the others: at the top dose activity change, negative = inhibition, usual class: inhibitors; 6.9% of 360,000 active;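 note: plate controls were vehicle for no effect and reference inhibitor for full effect; nearly all actives have a fitted effect of over 55% in size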
Target sequence (P08659 whole entry, looked up): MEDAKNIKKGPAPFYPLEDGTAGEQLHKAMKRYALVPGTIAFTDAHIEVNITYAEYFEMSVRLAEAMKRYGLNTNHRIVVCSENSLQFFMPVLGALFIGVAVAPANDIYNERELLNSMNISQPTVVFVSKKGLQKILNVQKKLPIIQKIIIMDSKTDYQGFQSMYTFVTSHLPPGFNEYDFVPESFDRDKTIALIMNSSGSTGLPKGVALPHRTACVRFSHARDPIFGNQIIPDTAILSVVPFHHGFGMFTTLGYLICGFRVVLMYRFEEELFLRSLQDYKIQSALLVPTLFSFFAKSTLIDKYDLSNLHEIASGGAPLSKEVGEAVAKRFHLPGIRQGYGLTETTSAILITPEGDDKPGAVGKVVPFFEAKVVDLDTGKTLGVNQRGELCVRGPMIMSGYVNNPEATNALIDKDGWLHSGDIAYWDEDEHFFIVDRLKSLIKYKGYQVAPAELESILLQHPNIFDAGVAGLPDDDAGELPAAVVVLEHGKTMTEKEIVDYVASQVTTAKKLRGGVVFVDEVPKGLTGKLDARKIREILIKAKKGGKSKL
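Biochemical qHTS of compounds, final roughly 60 µM downward over six points, against 10 nM purified firefly luciferase using Km concentrations of substrates (10 uM D-luciferin, 10 uM ATP) in Tris acetate pH 7.5 buffer; luminescence output.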
ELG1 genotox: inducers of genotoxicity in HEK293T ELG1-luciferase cells; HEK293T ELG1-luciferase reporter, luminescence, 16 h; Potency, µM (titrated, usually from 46 µM), for inactives: at the top dose activity change, positive = activation, actives largely listed as activators; 1.3% of 330,000 active; AID 504466; note: % of control where 0% means no effect; nearly all actives have a fitted effect of over 60% in size
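Genotoxic stress is detected as increased luminescence from luciferase-tagged ELG1 in HEK293T cells, measured with ONE-Glo after a 16 hr treatment at 37 °C.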
Rab9 prom act: activates the Rab9 promoter; Huh7 Rab9 promoter-luciferase reporter, luminescence, 24 h; Potency, µM (top dose mostly 9.22 µM), inactives show at the top dose activation, negative = inhibition, usual class: activators; 2.8% of 320,000 active; AID 485297; note: % of control where 0% means no effect; nearly all actives have a fitted effect of over 60% in size
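Huh7 cells stably carrying a Rab9 promoter-luciferase reporter, 1500 cells per well in OP-MEM I with 10% FBS, treated with compound 24 hours at 37C. Luciferase activity read by luminescence after 10 minutes with Amplite reagent.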
SMN2 splice up: SMN2 splice variant enhancement. HEK293 SMN2-luciferase splicing reporter, luminescence, 30-36 h. Potency, µM (doses to about 46.1 µM), inactives show at the highest dose activity change, positive = activation, hits mostly activators. 2.8% of 210,000 active. AID 1458; note: % of control where 0% means no effect; nearly all actives have a fitted effect of over 55% in size
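qHTS luciferase splicing reporter: luminescence rises when SMN2 exon 7 is included in transfected HEK293 cells. Compound exposure lasted 30-36 h at 37C, with 4.5 mM final sodium butyrate as control, followed by a ONE-Glo read.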
KinaseGlo FLuc: counter-screen: inhibitors of Kinase-Glo firefly luciferase. Kinase-Glo luciferase, ATP luminescence, 8 min. 0.28% of 200,000 active. Q27757. Potency, µM (series often up to 38.3 µM), for the others: top-dose activity change, negative = inhibition, hits mostly inhibitors; note: % is set by controls: 0 for no effect and ±100 for the full control effect; nearly all actives have a fitted effect of over 60% in size
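Substrate mix (final 50 mM imidazole pH 7.2, 50 mM KCl, 7 mM MgCl2, 10 uM ATP, 0.01% Tween 20, 0.05% BSA) plus pin-tool compound, then Kinase-Glo detection mix; 8 min ambient, luminescence read.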
NPC1 prom act: activators of NPC1 promoter. 2.4% of 320,000 active. Potency, µM (highest dose often 9.22 µM), for the others: at the highest dose activation, hits mostly activators. Huh7 NPC1 promoter luciferase reporter, 24 h; note: % of control where 0% means no effect; nearly all actives have a fitted effect of over 60% in size
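Stable NPC1-promoter luciferase Huh7 line; cpd (DMSO) 24 h, 37 °C, 5% CO2; Amplite luciferase reagent 10 min RT; luminescence readout. qHTS format.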
Active calls of the source: *; [ ] = dose if it differs, or a comment. Calls come from the whole dose curve; as a rule, active = well fitted curve in the direction sought with a large enough effect; inconclusive = small, poorly fitted or top-dose-only effect, or another doubt; inactive = no such curve, though single readings can be large; an effect the other way counts as inactive or inconclusive. Potency is the fitted concentration of half-maximal effect.

CCOC(=O)c1c(S(=O)(=O)NCC(=O)N(C)c2ccc(C)cc2)c(C)n(C)c1C was read as FLuc counter -6.6%.
`Cc1ccc2nc(=O)c(NNc3ccccc3)cnc2c1` gave FLuc counter inconclusive, ELG1 genotox inconclusive, Rab9 prom act inconclusive, SMN2 splice up 17.8µM*, KinaseGlo FLuc 1.5% and NPC1 prom act inconclusive.
Screening CCCCc1ccc(NC(=O)CC(C)C)cc1 returned FLuc counter 19µM*, ELG1 genotox inconclusive, Rab9 prom act inconclusive, SMN2 splice up inconclusive, KinaseGlo FLuc -5.6% and NPC1 prom act inconclusive.
For COc1ccc(-n2ncc3c2ncn2nc(-c4ccc(Cl)cc4Cl)nc32)cc1 the results were FLuc counter -0.3% and SMN2 splice up -2.5%.
For CCNc1nc(N)c(C(=O)c2ccc(Cl)s2)s1 the results were FLuc counter 9.53µM*, ELG1 genotox inconclusive, Rab9 prom act 3.55µM*, SMN2 splice up 20µM*, KinaseGlo FLuc -3.4% and NPC1 prom act inconclusive.
COc1ccc(-c2cc(C(=O)NC3CCCCC3)no2)cc1OC was read as FLuc counter 1.2%, ELG1 genotox 2.9%, Rab9 prom act 6.3% and NPC1 prom act 0.4%.
For Cc1csc(NC(=O)c2cc3c(s2)-c2ccccc2OC3)n1 the results were FLuc counter inconclusive, ELG1 genotox 16.7%, Rab9 prom act inconclusive, SMN2 splice up inconclusive, KinaseGlo FLuc 1.1% and NPC1 prom act 3.55µM*.
Screening Cc1ccc(-c2nc3ncccc3o2)cc1N returned FLuc counter 15.1µM*, ELG1 genotox inconclusive, Rab9 prom act 3.55µM* and NPC1 prom act 3.98µM*.
For Cc1ccc(C(=O)O/N=C(\N)c2cccnc2)cc1[N+](=O)[O-] the results were FLuc counter 12µM*, ELG1 genotox inconclusive, Rab9 prom act 1.9%, SMN2 splice up inconclusive, KinaseGlo FLuc -4.2% and NPC1 prom act 9.6%.
`Cc1ccc(-n2cc(-c3ccccc3)c3c(NC4CCCC4)ncnc32)cc1` gave FLuc counter -3.6%.
For O=C(O)/C=C/C(=O)c1ccc2c(c1)CCc1ccccc1-2 the results were FLuc counter 23.9µM*, ELG1 genotox -10.6%, Rab9 prom act inconclusive and NPC1 prom act 26.1%.
COc1ccc2c(c1)CCc1c(C(=O)NCC(C)C)noc1-2 was read as FLuc counter 3.38µM*, ELG1 genotox 13µM*, Rab9 prom act 1.41µM*, SMN2 splice up 4.47µM*, KinaseGlo FLuc -2.0% and NPC1 prom act 1.12µM*.
`CCN1CCC2(CCN(C(=O)c3cc(COc4cc(C)ccc4C)on3)C2)C1` (stereo not given) gave FLuc counter -0.3%, ELG1 genotox -0.3%, Rab9 prom act -2.4% and NPC1 prom act -6.5%.
Screening Cc1cccc(CC(=O)Nc2ccc3nc(N4CCC(C)CC4)cc(C)c3c2)c1 returned FLuc counter 3.3% and SMN2 splice up -26.2%.
Screening COc1ccnc(CSC(N)=Nc2ccccc2OC)c1 returned FLuc counter -7.7%, ELG1 genotox -1.7%, Rab9 prom act -11.2%, SMN2 splice up -2.5%, KinaseGlo FLuc -3.5% and NPC1 prom act -2.4%.
O=C(Nc1ccc(Cl)c(-c2nc3ccccc3[nH]2)c1)c1ccc2c(c1)OCO2 was read as FLuc counter 12µM*, ELG1 genotox -2.5%, Rab9 prom act -0.1%, SMN2 splice up 6.0%, KinaseGlo FLuc -0.5% and NPC1 prom act 8.1%.
For CC(=O)c1cc(NC(=O)c2ccc(C)cc2)c(=O)oc1/C=C/N(C)C the results were FLuc counter 5.36µM*, ELG1 genotox 3.1%, Rab9 prom act 20.7%, SMN2 splice up inconclusive, KinaseGlo FLuc 6.6% and NPC1 prom act -1.1%.
`O=C(c1ccccc1S(=O)(=O)NCc1ccccc1)N1CCCCC1` gave FLuc counter -2.3%, ELG1 genotox 0.1%, Rab9 prom act 1.7%, SMN2 splice up 1.1%, KinaseGlo FLuc 0.4% and NPC1 prom act 4.0%.
CCCCC(=O)N1CCN(c2nc3ccc(OCC)cc3s2)CC1 was read as FLuc counter 13.5µM*, ELG1 genotox -7.2%, Rab9 prom act 3.6% and NPC1 prom act -0.5%.
For O=C(NC(=S)Nn1cnnc1)c1ccccc1 the results were FLuc counter -1.1%, ELG1 genotox 4.2%, Rab9 prom act -3.5% and NPC1 prom act -2.3%.
Screening NNC(=O)c1ccc2ccccc2n1 returned FLuc counter -4.6%, ELG1 genotox 1.2%, Rab9 prom act 0.9%, SMN2 splice up 12.5%, KinaseGlo FLuc 0.5% and NPC1 prom act 0.6%.
Screening CN1CCN(c2ncnc3c2cnn3-c2cccc(Cl)c2)CC1 returned FLuc counter 13.5µM*.
`CC(=O)c1ccc(NC(=O)c2ccc(C)c(Br)c2)cc1` gave FLuc counter 6.01µM*, ELG1 genotox inconclusive, Rab9 prom act 0.794µM*, SMN2 splice up 11.2µM*, KinaseGlo FLuc -1.1% and NPC1 prom act 2.51µM*.
Screening Cc1c(CC(=O)N[C@@H](C)C(=O)O)c(=O)oc2cc3oc4c(c3cc12)CCCC4 returned FLuc counter 16.9µM*, ELG1 genotox -3.0%, Rab9 prom act 1.1% and NPC1 prom act 0.4%.
`CCn1c(COc2cccc(C)c2)nnc1SCC(=O)NC1CCCC1` gave FLuc counter -2.0%, ELG1 genotox -2.9%, Rab9 prom act 3.2% and NPC1 prom act 1.9%.
Screening Cc1ccc(-c2onc(C)c2C)cc1S(=O)(=O)NC1CCC(C)CC1 (stereo not given) returned FLuc counter -2.7%.
COc1cc(C(C)=O)ccc1COc1ccc(C(=O)OCC(N)=O)cc1OC was read as FLuc counter 12µM*, ELG1 genotox 3.0%, Rab9 prom act -1.8%, SMN2 splice up -35.7%, KinaseGlo FLuc 5.9% and NPC1 prom act -0.4%.
For O=C(NCc1ccccn1)Nc1ccc(Br)cc1 the results were FLuc counter -10.0%, ELG1 genotox 7.7%, Rab9 prom act 6.5% and NPC1 prom act -2.0%.

Screens from PubChem BioAssay.
